FGF22 binding – shifts melting point of recombinant human FGF22; Q9HCT0; 340,000 compounds, 1.5% hits; AID 651658; recombinant FGF22 thermal shift, SYPRO orange fluorescence; percent of sucrose octasulfate shift, DMSO zero; activity (Tm shift, normalised), % at 9.99 µM;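 active = mean Tm shift, scaled 0 neutral to 100 positive control, at about 1.3% or above, every replicate too, limit read from the data; inconclusive = no clear call, values can overlap the other calls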
DENV2 CPE rescue – inhibitors of DENV2 cytopathic effect | DENV2-infected cells, cytopathic effect rescue, plate reader | CPE inhibition, % at 9.99 µM | 350,000 compounds, 1.7% hits | AID 651640; in the data active = CPE inhibition above about 20%, passing the limit was not always enough; inconclusive = no clear call, values can overlap the other calls; tested in BHK-21 cells
ERAP1 HTS inh – blocks human ERAP1 aminopeptidase activity | Q9NZ08 | recombinant ERAP1, Leu-AMC fluorescence, 60 min | inhibition, % at 10.7 µM | 340,000 compounds, 0.15% hits | AID 652197;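 active = mean replicate inhibition of at least 30%, or all replicates individually reaching that 30% level; inactive = mean below 30% and not every replicate reaching it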
MLL AF4-AF9 inh – blocks AF4 peptide binding to human AF9. P42568. AlphaScreen, biotin-AF4 peptide binding to FLAG-AF9. inhibition, % at 10 µM. 350,000 compounds, 0.47% hits. AID 651704;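 active = every replicate reaching a set inhibition limit, whatever the replicate mean, cut at about 25% in these data; inconclusive = mean inhibition reaches that limit but some replicates miss it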
Target sequence (P42568 whole entry, looked up): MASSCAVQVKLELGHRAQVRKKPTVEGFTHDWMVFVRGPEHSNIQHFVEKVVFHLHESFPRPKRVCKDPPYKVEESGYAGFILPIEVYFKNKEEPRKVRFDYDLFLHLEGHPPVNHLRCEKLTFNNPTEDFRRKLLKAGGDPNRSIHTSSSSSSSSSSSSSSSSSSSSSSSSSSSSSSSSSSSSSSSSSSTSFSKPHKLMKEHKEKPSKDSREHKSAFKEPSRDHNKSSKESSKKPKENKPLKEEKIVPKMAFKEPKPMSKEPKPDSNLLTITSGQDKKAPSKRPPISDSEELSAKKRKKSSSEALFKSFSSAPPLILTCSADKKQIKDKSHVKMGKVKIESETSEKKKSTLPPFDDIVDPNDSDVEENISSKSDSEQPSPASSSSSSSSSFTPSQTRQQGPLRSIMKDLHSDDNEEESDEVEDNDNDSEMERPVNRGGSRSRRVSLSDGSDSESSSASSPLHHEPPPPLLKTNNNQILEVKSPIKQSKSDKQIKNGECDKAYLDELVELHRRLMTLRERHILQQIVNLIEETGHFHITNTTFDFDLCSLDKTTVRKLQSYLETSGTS
RAD52 inh – inhibitors of human RAD52 DNA annealing. P43351. recombinant RAD52 DNA annealing, FRET fluorescence. inhibition, % at 18.7 µM. 360,000 compounds, 0.46% hits;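 active = every replicate showing at least 50% inhibition; inconclusive = mean inhibition at least 50% but not in every replicate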
Hits are given with their value; – = inactive; ? = inconclusive; · = no result shown. Shown are actives, neighbours in structure and some others; about 4% of the full set was active somewhere.

SMILES	FGF22 binding	DENV2 CPE rescue	ERAP1 HTS inh	MLL AF4-AF9 inh	RAD52 inh
COc1ccc(-c2[nH]ncc2CN2CCC(OCc3cccnc3)CC2)c(F)c1	–	–	–	–	–
CCOc1cc(/C=N/NC(=O)c2cccnc2)ccc1OCC(=O)N(C)C	44.2	–	–	–	–
C[C@H]1CCCCO[C@H](CN(C)C(=O)Nc2cccc3ccccc23)[C@@H](C)CN([C@@H](C)CO)C(=O)c2cc(NS(=O)(=O)c3ccc(Cl)cc3)ccc2O1	–	44.4	–	–	–
C[C@@H]1CCCCO[C@H](CN(C)C(=O)C2CCCCC2)[C@H](C)CN([C@H](C)CO)C(=O)c2cc(NC(=O)NC3CCCCC3)ccc2O1	–	–	–	–	–
C[C@H]1CN([C@@H](C)CO)C(=O)c2cccc(NC(=O)c3cnccn3)c2O[C@H]1CN(C)Cc1ccc(Cl)c(Cl)c1	–	22.7	–	–	–
CO[C@H]1CN(C)C(=O)c2ccc(NS(=O)(=O)c3cn(C)cn3)cc2OC[C@@H](C)NC[C@@H]1C	–	–	–	–	–
O=C(Nc1ccc(NC(=O)c2ccncc2)cc1)c1ccncc1	–	–	–	–	–
CN1CCN(C2Cc3cc(F)ccc3Sc3ccc(Cl)cc32)CC1 (stereo not drawn)	·	–	·	–	–
C[C@@H]1CN([C@H](C)CO)C(=O)Cc2cc(NC(=O)Nc3ccc(F)cc3)ccc2O[C@@H]1CN(C)Cc1ccc(C(=O)O)cc1	·	–	–	–	–
Cc1cc(N2CCN(C)CC2)n2nc(-c3ccc(Cl)cc3)nc2n1	–	35.1	–	–	–
CC[C@H](C)[C@H](NC(N)=O)C(=O)Nc1ccc(OC)c(Cl)c1	–	–	·	–	–
C=CCn1cc(C(=O)N2CCN(CC)CC2)c(=O)c2cc(S(=O)(=O)N(CC)CC)ccc21	–	?	–	45	–
Cc1c(/C=N/NC(=O)c2cccnc2)cc(C#N)n1C	43.2	–	–	–	–
CO[C@H]1CN(C)C(=O)c2ccc(NS(=O)(=O)c3ccc(Oc4ccccc4)cc3)cc2OC[C@@H](C)NC[C@@H]1C	–	–	–	–	–
Cc1ccc(C(=O)O)cc1-c1ccc(C=C2C(=O)c3ccccc3C2=O)o1	–	–	–	–	–
O=C(Cc1cccc(NC(=O)C2CCCN(C(=O)C3CCCC3)C2)c1)Nc1cccc(C(=O)N2CCOCC2)c1 (stereo not drawn)	–	–	–	–	–
NC(=S)Nc1ncc(C(F)(F)F)cc1Cl	43.4	–	–	–	–
O=C(COc1cccc2ccccc12)N/N=C/c1ccncc1	43	–	–	–	–
C[C@@H]1CN([C@H](C)CO)C(=O)Cc2cc(NC(=O)NC3CCCCC3)ccc2O[C@@H]1CN(C)S(C)(=O)=O	–	–	–	–	–
O=C(O)c1ccccc1Nc1ccccc1C(=O)O	–	–	–	–	–
C[C@@H]1CCCCO[C@H](CN(C)S(C)(=O)=O)[C@@H](C)CN([C@@H](C)CO)C(=O)c2cc(NC(=O)Nc3ccc4c(c3)OCO4)ccc2O1	–	–	–	–	–
CC(C)(C)c1ccc(NC(=O)NC2CCCc3ccccc32)cc1 (stereo not drawn)	·	39.4	·	–	–
CCCC#Cc1ccc([C@@H]2[C@H]3CN(C(=O)Nc4ccc(F)cc4)CC(=O)N3[C@H]2CO)cc1	·	42	–	–	–
C[C@@H]1CCCCO[C@@H](CN(C)Cc2ccc(C(F)(F)F)cc2)[C@@H](C)CN([C@H](C)CO)C(=O)c2cc(NC(=O)C3CCCCC3)ccc2O1	–	31	·	·	·
O=C(O)C[C@@H]1C[C@H]2c3cc(NC(=O)C4CCOCC4)ccc3O[C@H]2[C@@H](CO)O1	·	–	–	–	–
SMILES	FGF22 binding	DENV2 CPE rescue	ERAP1 HTS inh	MLL AF4-AF9 inh	RAD52 inh
C[C@@H]1CN([C@H](C)CO)C(=O)c2cccc(NC(=O)C3CCOCC3)c2O[C@@H]1CN(C)Cc1ccc(C(F)(F)F)cc1	–	39	–	–	–
O=C(OC(C(=O)NCc1ccccc1)c1cccs1)c1ccccc1 (stereo not drawn)	–	–	–	–	–
CC(C)NC(=O)N[C@H]1CC[C@@H](CC(=O)N2CCCCC2)O[C@@H]1CO	–	–	–	–	–
COc1ccc(C(NC(=O)C2C3C=CC(C3)C2C(=O)O)c2ccccc2)cc1 (stereo not drawn)	52	?	–	–	–
O=C1CCC(=O)N(O)CCCCCNC(=O)CCC(=O)N(O)CCCCNC(=O)CCC(=O)N(O)CCCCCN1	–	86.7	–	–	–
O=C(C1CC1)N1CC2(C1)[C@H](c1ccccc1)[C@@H](CO)N2Cc1nccs1	–	36.9	–	–	–
COc1ccc(NC(=O)N(C)C[C@@H]2Oc3ccc(NC(=O)C4CC4)cc3CC(=O)N([C@@H](C)CO)C[C@H]2C)cc1	–	–	–	–	–
C[C@@H](NC(=O)C[C@@H]1C[C@H]2c3cc(NC(=O)Nc4ccccc4F)ccc3O[C@H]2[C@@H](CO)O1)c1ccccc1	–	–	–	–	–
CCS(=O)(=O)c1nc(S(=O)(=O)c2ccc(Cl)cc2)c(N2CCC3(CC2)OCCO3)s1	43	–	–	–	–
CN1CCN(CCOc2ccc(-c3ccccc3)cc2)CC1	–	49	–	–	–
COC(=O)c1c(NC(=O)c2ccc(N(C)S(=O)(=O)c3ccc(C)cc3)cc2)sc2c1CCCC2	–	–	–	–	–
O=C(CCCN1C(=O)/C(=C/c2cccs2)SC1=S)Nc1cccnc1	44	–	–	–	–
C[C@@H]1CN([C@H](C)CO)C(=O)Cc2cc(NS(=O)(=O)c3cn(C)cn3)ccc2O[C@@H]1CN(C)CC1CCCCC1	–	34.3	–	–	–
c1ccc(-c2cn(C[C@H]3CC[C@@H]([C@@H]4CC[C@H](Cn5cc(-c6ccccc6)nn5)O4)O3)nn2)cc1	–	34	–	–	–
CO[C@@H]1CN(C)C(=O)c2cc(NC(=O)C3CCC3)ccc2OC[C@H](C)N(Cc2ccncc2)C[C@@H]1C	–	–	–	–	–
COc1ccc2c3c([nH]c2c1)[C@@H](CO)N(C(=O)c1ccccn1)CC31CCN(C(=O)C2CCCC2)CC1	–	23.5	–	–	–
CC(C)COCC(O)CCC(=O)NNC(=S)Nc1ccccc1 (stereo not drawn)	–	94	–	–	–
CCC[n+]1c(C)sc2c(OC)ccc(OC)c21	43	–	52	–	–
CC(=O)Nc1cc(-c2ccc(C(=O)NC3CC3)cc2)cn2c(-c3cccc(C(F)(F)F)c3)cnc12	–	38.3	–	–	–
C[C@H](CO)N1C[C@H](C)[C@H](CN(C)C(=O)Nc2ccc3c(c2)OCO3)OCCCC[C@H](C)Oc2ccc(NS(=O)(=O)c3cn(C)cn3)cc2C1=O	–	–	–	–	–
O=C(c1cc(C2CC2)on1)N1CCN(C(c2ccccc2)c2ccccc2)CC1	–	40.0	–	–	–

Screening results: PubChem BioAssay, Broad Institute
